# About 83,000 compounds went through this panel and 20% of them were active in at least one assay; those are over-represented in the sample as a whole.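 Single-dose data. Exposure time 48 hours. Values below 10 considered active.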 A number with no mark means an inactive call. Activity calls are given as the source filed them.
# Experiments:
# Assay in all cases: NCI-60 one-dose screen, 48 h (100 = growth as untreated, 0 = no growth, -100 = all killed)
# Settings in all cases: 10 µM unless noted
# HCT-15 colon = test system: HCT-15 colon
# HT29 colon = test system: HT29 colon
# SNB-75 CNS = test system: SNB-75 CNS
# SNB-19 CNS = test system: SNB-19 CNS
# U251 CNS = test system: U251 CNS
# PC-3 prostate = test system: PC-3 prostate
# SK-MEL-5 melanoma = test system: SK-MEL-5 melanoma
# UACC-62 melanoma = test system: UACC-62 melanoma
# LOX IMVI melanoma = test system: LOX IMVI melanoma
# SK-MEL-28 melanoma = test system: SK-MEL-28 melanoma
Structure (SMILES),growth (HCT-15 colon),growth (HT29 colon),growth (SNB-75 CNS),growth (SNB-19 CNS),growth (U251 CNS),growth (PC-3 prostate),growth (SK-MEL-5 melanoma),growth (UACC-62 melanoma),growth (LOX IMVI melanoma),growth (SK-MEL-28 melanoma)
COc1cc(/C=C/C(=O)c2ccc(Nc3ncnc4ccccc34)cc2)cc(OC)c1,45.7%,-38.1% (active),70.9%,62%,34.2%,43.9%,90.8%,76.9%,5.65% (active),86.3%
O=C(Nc1nc2ccc(C(=O)N3CCN(c4ccc(Cl)c(Cl)c4)CC3)cc2s1)c1ccc(NCCc2ccccc2)c([N+](=O)[O-])c1,98.3%,100%,98.1%,100%,102%,92.4%,87.9%,78.1%,98.3%,105%
COc1ccncc1C#Cc1cncc(C(=O)Nc2ccc(CN3CCN(C)CC3)c(C(F)(F)F)c2)c1,16.9%,15.2%,65.7%,70.1%,62%,42.4%,34.2%,26.4%,-6.87% (active),18.2%
CCCCCCOc1ccc(C(=N)N(CCCC)CCCC)c2ccccc12,-82.1% (active),-83.2% (active),-98.9% (active),-88.9% (active),-77.7% (active),-84.2% (active),-99.3% (active),-86% (active),-92.6% (active),-94.3% (active)
CSc1nnc2c(=O)n(C)c(=O)n(C)c2n1,100%,111%,100%,97.5%,97.2%,83.2%,106%,95.8%,83.5%,95.5%
Cc1c2c(cc[n+]1Cc1ccccc1)c1ccc(OCc3ccccc3)cc1n2Cc1ccccc1,39.2%,-48.7% (active),-18% (active),-13.3% (active),-80.2% (active),-44.8% (active),-99.4% (active),-87.1% (active),-93.2% (active),-56.5% (active)
COc1ccc(C2CC(c3cccc(Nc4ccncc4)c3)=NN2c2ccc(Cl)cc2)cc1 (stereo not given),-53.3% (active),-20.2% (active),54.9%,90.4%,-40% (active),30.9%,61.3%,97%,-80.5% (active),-80.7% (active)
CN1CCN(c2c(F)cc(NC3=C(Cl)C(=O)c4ncccc4C3=O)cc2F)CC1,63.3%,104%,87.8%,101%,103%,88.5%,100%,100%,5.89% (active),69.8%
Fc1ccc(C2CC(c3cccc(Nc4ccncc4)c3)=NN2c2cc(Cl)cc(Cl)c2)cc1 (stereo not given),-42.3% (active),-21.5% (active),72.2%,82.3%,-29.5% (active),26%,84.7%,98.7%,-83% (active),20.2%
Cc1[nH]n(-c2cccc(Cl)c2)c(=O)c1/C=C1\C=Nc2ccc(Br)cc21,59.2%,11.1%,-13.5% (active),78.1%,7.54% (active),31.2%,60.4%,37.4%,4.2% (active),71.2%
Cn1c(COC(=O)N2CCCCC2)nc2c(N3CCOCC3)nc(-c3ccccc3)nc21,-43% (active),-33.4% (active),-85.4% (active),17.7%,-70.9% (active),-57.5% (active),-95.6% (active),-92.7% (active),-90.4% (active),-96.8% (active)
O=C(Nc1nc(-c2ccccc2Cl)cs1)c1cc(-c2ccccc2)nc2ccc(Cl)cc12,11.9%,85.3%,92.9%,80.6%,62.5%,73.2%,43.8%,41.8%,21.6%,70.8%
CCOC(=O)c1cnc2c(cnn2CC)c1NN=C(C)C,86%,84.7%,69%,87.6%,90.4%,98.4%,90.4%,79.3%,90.7%,113%
CC(C)(C)CC(C)(C)Nc1c(-c2ccc3c(c2)OCO3)nc2cnccn12,84.1%,80%,67.5%,90.9%,95.6%,67%,87.7%,66%,94%,94.3%
Cc1[nH]n(C(=O)c2ccncc2)c(=O)c1N=Nc1ccc(F)c(Cl)c1,111%,109%,92.4%,99.1%,112%,116%,107%,106%,111%,107%
COc1cc(/C=C/C(=O)c2c(C)oc3nc[nH]c(=O)c23)ccc1O,98.1%,108%,84.4%,97.3%,103%,103%,101%,96.5%,97.7%,101%
COc1cc(CCNc2nc3cc(N)cc(N)c3nc2-c2ccccc2)cc(OC)c1,69.7%,5.3% (active),39.9%,12.9%,-80.3% (active),4.03% (active),-91.7% (active),-22.3% (active),-79.7% (active),-12.2% (active)
Cc1c(C(=O)NO)sc2ncnc(Nc3ccc(NC(=S)Nc4ccccc4)cc3)c12,95.4%,103%,87.9%,96.5%,104%,106%,101%,95%,93.8%,105%
CC(=O)Nc1ccc(C(=O)Nc2cc(-c3ccccc3)ccc2N)cc1,85.7%,50.7%,60.4%,91.7%,78.1%,64.7%,68.3%,39.5%,71.3%,56.6%
C/C(=C(/c1ccccc1)c1ccc(OCC(O)CN2CCOCC2)cc1)c1ccccc1 (stereo not given),53.8%,13.1%,91.4%,102%,81.1%,71.8%,87.1%,97%,87.9%,90%
CC1(C)CN(Cc2ccccc2)CCN1Cc1ccccc1,104%,96.2%,121%,98.1%,92.3%,95.4%,97.8%,97.9%,98.6%,111%
Clc1ccc(C2CC(c3cccc(Nc4ccncc4)c3)=NN2c2cc(Cl)cc(Cl)c2)cc1 (stereo not given),-25.2% (active),5.22% (active),82.8%,89.2%,0.417% (active),48.9%,88.9%,101%,-44.6% (active),74.2%
CC(=O)N1c2ccccc2NC2=C(C(=O)N(Cc3ccccc3)C2(C)C)C1c1ccco1 (stereo not given),15.7%,9.99% (active),16.8%,23.6%,24.6%,29.7%,7.88% (active),21.2%,25.6%,57.3%
NC(=O)CN1CCN(c2ccccc2Cl)CC1,107%,101%,119%,118%,111%,105%,110%,113%,109%,110%
CC(C)Cc1ccc(C(C)C(=O)NCc2c[nH]c3ccc(Cl)cc23)cc1 (stereo not given),91.2%,111%,102%,96.2%,91.8%,66.2%,85.4%,66.6%,96%,94.6%
COc1cc2c(cc1[N+](=O)[O-])-c1ccc([N+](=O)[O-])cc1/C2=N/NC(N)=S,72.3%,48.7%,48.7%,58.8%,47.1%,58%,63.1%,36.4%,43.5%,95.4%
CCNC(=O)c1[nH]cc(-c2ccc(OC)cc2)c1-c1cc(OC)c(OC)c(OC)c1,35.7%,14.7%,-6.81% (active),55.2%,55.5%,28.8%,16%,27%,44.5%,56.7%

# From PubChem BioAssay (NCI)
